Hits are enriched below; roughly 2.1% of the tested compounds scored in any of these assays.
D2 ag-1 = agonists of human D2 dopamine receptor; HEK293 T-REx D2 cells, calcium flux agonist mode; actives 0.53% (n = 340,000); P14416; activation, % at 2 µM;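 active = activation over 3 SD above normal in the single-dose calcium agonist read, cut at about 30% in these data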
Target sequence (P14416 whole entry, looked up): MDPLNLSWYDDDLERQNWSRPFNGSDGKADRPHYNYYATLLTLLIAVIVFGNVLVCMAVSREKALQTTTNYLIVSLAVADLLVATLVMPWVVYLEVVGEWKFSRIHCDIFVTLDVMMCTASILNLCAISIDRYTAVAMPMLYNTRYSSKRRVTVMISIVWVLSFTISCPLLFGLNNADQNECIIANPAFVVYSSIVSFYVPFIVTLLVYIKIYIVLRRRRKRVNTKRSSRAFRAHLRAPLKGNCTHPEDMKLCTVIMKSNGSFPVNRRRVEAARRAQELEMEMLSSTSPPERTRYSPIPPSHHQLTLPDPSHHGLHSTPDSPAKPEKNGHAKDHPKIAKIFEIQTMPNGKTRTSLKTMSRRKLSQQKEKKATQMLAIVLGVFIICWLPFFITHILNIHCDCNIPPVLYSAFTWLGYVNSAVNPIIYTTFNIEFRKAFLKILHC
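Tetracycline-induced HEK293 Trex cells with D2 receptor force-coupled to calcium signaling, plated overnight at 30 C and loaded with no-wash calcium dye. Calcium flux read kinetically for 180 s after compound addition; responses flag agonists.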
D2 PAM-1 = potentiates the human D2 dopamine receptor allosterically; potentiation, % (concentration not given with the values); actives 0.23% (n = 360,000); P14416; DiscoveRx D2 beta-arrestin cells, luminescence, 90 min; 100% = 57 uM dopamine signal; in the data active = potentiation above about 50%
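PathHunter D2 cells, attached overnight at 37 deg C, received compound in DMSO plus dopamine at EC20 (50 nM final) for 90 min at 37 deg C. Beta-arrestin recruitment was read as luminescence after 1 h with detection reagent at ambient temperature.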
LDHA inh = LDHA (human) enzyme inhibition; purified LDHA, NADH/diaphorase-resazurin fluorescence; stronger effect = lower value; activity change, % (values are at about 110 or 230 µM); actives 0.15% (n = 480,000); AID 1347041; in the data active = activity change below about -30%
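Remaining NADH was detected by diaphorase (0.133 mg/mL) converting 37 µM resazurin to fluorescent resorufin, read at 0 and 20 minutes. The preceding 5-minute room-temperature reaction used 2 nM LDHA, 0.2 mM sodium pyruvate and 0.06 mM NADH at pH 7.4.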
D2 antagonist = antagonists of human D2 dopamine receptor; HEK293 TREx D2 cells, calcium flux, dopamine EC80; inhibition, % at 10 µM; P14416; AID 485344; actives 2% (n = 340,000); in the data active = inhibition above about 30%; inactive = below that, where a call was filed
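Inhibition of EC80 dopamine-driven calcium flux, recorded kinetically, defines activity here; cells are a tetracycline-induced HEK293 T-REx line expressing force-coupled D2.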
D2 PAM-2 = D2 dopamine receptor (human) potentiation | P14416 | HEK293 T-REx D2, calcium flux, EC20 dopamine potentiation | potentiation, % at 10 µM | actives 0.34% (n = 340,000);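 active = potentiation over 3 SD above the plate norm, cut at about 30% in these data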
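Tetracycline-induced Hek293 Trex D2 cells, force-coupled to calcium, loaded with no-wash calcium dye. Compound added with 180 s kinetic read for agonism, then EC20 dopamine and a further 180 s read for potentiation.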
D2 ag-2 = human D2 receptor agonism in beta-arrestin assay; P14416; activation, % (test concentration not listed); actives 0.084% (n = 360,000); DiscoveRx PathHunter D2 beta-arrestin, luminescence, 90 min; 100% = 57 uM dopamine signal; AID 624465; in the data active = activation above about 40%
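Agonist mode: compounds alone added to overnight-plated D2 PathHunter cells for 90 min at 37 C, with 57 uM final dopamine (EC100) defining full response. Beta-arrestin recruitment detected by chemiluminescent reagent, read after 1 h at ambient temperature.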
Each line names hits and unclear results; the compound was inactive in the other large screens.

COc1cc2c(cc1OC)C1C/C(=N\O)C(CC(C)C)CN1CC2 (stereo not given)	D2 antagonist 60
O=C(Nc1ccccc1C(F)(F)F)c1cc(-c2cccc(O)c2)on1	none
O=C(Nc1cccc(-c2ccc(N3CCOCC3)nn2)c1)c1ccc(Cl)cc1	D2 antagonist 31
Cc1cc(C)c(NS(=O)(=O)c2c(C)cc(N3C(=O)CCS3(=O)=O)cc2C)c(Cl)c1	none (no result: D2 ag-1, D2 PAM-1, D2 antagonist, D2 PAM-2, D2 ag-2)
CCC1(C)Cc2nc3sc(C(=O)O)c(N)c3cc2CO1 (stereo not given)	D2 antagonist 36.7
COc1cccc(CN2CCN(Cc3ccc(OC)c(OC)c3)CC2CCO)c1 (stereo not given)	none
COc1ccccc1NC(=O)N1CCCC1C(=O)NCc1ccc2c(c1)OCO2 (stereo not given)	none
Cc1cc(N(CCO)CCO)nc(NCc2ccccc2)n1	none (no result: D2 ag-1, D2 PAM-1, D2 antagonist, D2 PAM-2, D2 ag-2)
O=C(Nn1cnnc1)c1ccccc1Br	none (no result: D2 ag-1, D2 PAM-1, D2 antagonist, D2 PAM-2, D2 ag-2)
COc1ccc(OC)c(NC(=O)CCN2CCN(c3ccccc3F)CC2)c1	D2 ag-2 inconclusive
CN1/C(=C\C=C2/C(=O)Oc3ccccc3C2=O)C(C)(C)c2ccccc21	D2 ag-1 125, LDHA inh -50, D2 antagonist 68
NC(=O)CSc1nnc(-c2cnccn2)n1-c1ccccc1	D2 PAM-2 36
O=C(Nc1ccccc1)c1ccccc1CCc1ccccc1	D2 antagonist 32
CCc1ccc(-c2noc(CSc3nc4cc5c(cc4c(=O)n3Cc3ccco3)OCO5)n2)cc1	none (no result: D2 ag-1, D2 PAM-1, D2 antagonist, D2 PAM-2, D2 ag-2)
CC(=O)c1cccc(NC(=O)NNC(=O)c2ccc3ccccc3c2)c1	none
O=C(CSc1ccc2ccccc2n1)NC1CCS(=O)(=O)C1 (stereo not given)	none (no result: D2 ag-1, D2 PAM-1, D2 antagonist, D2 PAM-2, D2 ag-2)
Cc1ccc(F)c(S(=O)(=O)NC(=O)C2(C)CCN2C(=O)c2cccc3ccccc23)c1 (stereo not given)	D2 PAM-1 61.7, D2 ag-2 inconclusive (no result: D2 ag-1, D2 antagonist, D2 PAM-2)
N#C/C(=C/c1cccc2c1OCCCO2)c1nc2ccccc2[nH]1	none (no result: D2 ag-1, D2 PAM-1, D2 antagonist, D2 PAM-2, D2 ag-2)
Cc1ccc(CNC(=O)CSc2ncc3c(n2)-c2ccc(Cl)cc2N(C)S3(=O)=O)cc1	none (no result: D2 ag-1, D2 PAM-1, D2 antagonist, D2 PAM-2, D2 ag-2)
COc1cc(NS(=O)(=O)c2ccc(C)cc2C)cc2sc(NC(=O)c3ccccc3)nc12	none (no result: D2 ag-1, D2 PAM-1, D2 antagonist, D2 PAM-2, D2 ag-2)
CCOC(=O)C1(CC2CC2)CCN(Cc2ccc(C(=O)OC)cc2)CC1	D2 antagonist 72
COCC1CCN(Cc2c(C(=O)N3CCN(C4CCCCC4)CC3)nc3ccccn23)C1 (stereo not given)	none
CCOC(=O)c1cc(C(C)(C)C)nc(SC)c1C#N	none
COc1ccccc1N1CCN(C2CCCN(C(=O)c3csc(C)n3)C2)CC1 (stereo not given)	none
Cc1nn(S(=O)(=O)c2cccc([N+](=O)[O-])c2)c(C)c1S(=O)(=O)N1CCOCC1	none
O=c1[nH]c2ccccc2n1CCCN1CCN(C(c2ccccc2)c2ccccc2)CC1	D2 antagonist 83.8 (no result: D2 PAM-1, LDHA inh, D2 ag-2)
Cc1noc(C(=O)Nc2ccc3c(c2)OCO3)c1Cl	D2 antagonist 54
CC(C)C(=O)Nc1nnc(Cc2ccccc2)s1	D2 antagonist 30
FC(F)(F)c1cccc(OCCN2CCN(Cc3ccccc3)CC2)c1	D2 antagonist 82.0
Nc1ccc(S(=O)(=O)c2cc(O)c3ccccc3c2O)cc1	D2 PAM-1 51, D2 ag-2 inconclusive (no result: D2 ag-1, D2 antagonist, D2 PAM-2)
CC1CCN(CCCNC(=O)CCc2nnc3n(CCc4ccccc4)c(=O)c4ccccc4n23)CC1	D2 antagonist 61
Cc1ccc(OCC(=O)c2cc(C)c(C)cc2C)c([N+](=O)[O-])n1	none
Cc1nn(S(=O)(=O)c2cccc([N+](=O)[O-])c2)c(C)c1Br	D2 PAM-1 62
CCOc1cccc2cc(-c3nc(-c4ccccc4F)no3)c(=O)oc12	LDHA inh -34.5 (no result: D2 ag-1, D2 PAM-1, D2 antagonist, D2 PAM-2, D2 ag-2)
Cc1cc(C)c2c(=O)n(CC(=O)NCCCN3CCOCC3)sc2n1	none
Clc1ccc(SCCOCCN2CCCCC2)cc1	none
CCC1(c2ccc(NC(=O)c3cc(OC)c(OC)c(OC)c3)cc2)CCC(=O)NC1=O (stereo not given)	none (no result: D2 ag-1, D2 PAM-1, D2 antagonist, D2 PAM-2, D2 ag-2)
COc1ccc(-c2noc(CSc3nnc(-c4ccncc4)n3-c3ccc(C)cc3)n2)cc1	none (no result: D2 PAM-1, D2 antagonist, D2 ag-2)
CCC(C)(C)NC(=O)Cc1csc(-c2ccccc2)n1	none (no result: D2 ag-1, D2 PAM-1, D2 antagonist, D2 PAM-2, D2 ag-2)
COc1ccccc1N1CCN(C2CCCN(C(=O)c3oc(C)cc3C)C2)CC1 (stereo not given)	D2 antagonist 46
N#Cc1c(N2C(=O)CC(c3ccc4c(c3)OCO4)C3=C2CCCC3=O)sc2c1CCCCC2 (stereo not given)	none (no result: D2 ag-1, D2 PAM-1, D2 antagonist, D2 PAM-2, D2 ag-2)
